Assay [1] has as its target Progesterone receptor (Homo sapiens) (UniProt P06401). The assay can be described thus: qHTS assay to identify small molecule agonists of the progesterone receptor (PR) signaling pathway (AID 1346784; calls by dose curve; also: nearly all actives have a fitted effect of over 30% in size). Summed up:
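The screen uses PR-UAS-bla HEK 293T cells in charcoal-stripped serum (2%). Compounds are applied for 16 hr at 37C after a 6 hr pre-incubation, and reporter activity is detected with a FRET beta-lactamase substrate after 2 hr at room temperature.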
A general note: In qHTS, concentration-response curves come from the screen itself.

Assay [2] shares this target. The experiment in a line: qHTS assay to identify small molecule antagonists of the progesterone receptor (PR) signaling pathway (AID 1346795; active = well fitted inhibition curve with a large enough effect in the signal ratio in the repeat runs, not every such curve was filed as active; the % refers to the signal ratio). The gist of the method:
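After 6 hr plating at 37C in 2% stripped-serum medium, PR-UAS-bla HEK293T cells got compounds, then 1 nM R5020. Sixteen hours later, LiveBLAzer substrate was applied for 2 hr at room temperature and fluorescence was recorded.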

A short description of assay [3]: qHTS assay to identify small molecule antagonists of the progesterone receptor (PR) signaling pathway - cell viability counter screen (AID 1346798). Also: series mostly up to about 92 µM; nearly all actives have a fitted effect of over 50% in size. The gist of the method:
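Viability was determined by ATP-based luminescence (CellTiter-Glo) in PR-UAS-bla HEK293T cells cultured in 2% charcoal-stripped serum and incubated 16 hr with compounds under R5020 stimulation.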

Assay [4] is described as follows: qHTS assay to identify small molecule agonists of the progesterone receptor (PR) signaling pathway - cell viability counter screen (AID 1346799; calls by dose curve; also: nearly all actives have a fitted effect of over 45% in size). Summed up:
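Viability was scored by ATP luminescence (CellTiter-Glo, 30 min, room temperature) in the same wells used for the reporter readout, after 16 hr compound exposure of PR-UAS-bla HEK293T cells.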

A short description of assay [5]: qHTS assay to identify small molecule antagonists of the TGF-beta/Smad signaling pathway - cell viability counter screen (AID 1346824). Also: nearly all actives have a fitted effect of over 50% in size. Summed up:
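SBE-bla HEK 293T cells, incubated overnight, then compound plus 0.25 ng/mL TGF-beta1 (stock added) for 5 hr at 37 C. Viability was read in the same wells by CellTiter-Glo luminescence after 30 min at room temperature.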

Assay [6] is described as follows: qHTS assay to identify small molecule agonists of the TGF-beta/Smad signaling pathway - cell viability counter screen (AID 1346829). Also: top concentration of the series differs between compounds; nearly all actives have a fitted effect of over 45% in size. Summed up: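 Luminescence from CellTiter-Glo, read after a 30 min room-temperature incubation, gives cell viability of SBE-bla HEK 293T cells treated 5 hr with compounds at 37 C.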
The nature of assay [7]: qHTS assay to identify small molecule agonists of the TGF-beta/Smad signaling pathway (AID 1346859; active = well fitted activation curve with a large enough effect in the signal ratio in the repeat runs, not every such curve was filed as active; the % refers to the signal ratio; also: series mostly up to about 77 µM). Summed up:
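Dual-wavelength fluorescence (460/530 nm emission) quantified beta-lactamase expression under the Smad binding element in HEK 293T cells following 5 hr compound treatment at 37 C.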

Assay [8] concerns the target Thyrotropin-releasing hormone receptor (Homo sapiens) (UniProt P34981). The assay can be described thus: qHTS assay to identify small molecule antagonists of the thyrotropin-releasing hormone receptor (TRHR) signaling pathway (AID 1346877; active = well fitted inhibition curve with a large enough effect in the repeat runs, not every such curve was filed as active; also: series mostly up to about 51 µM). Summed up:
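TRHR-expressing HEK293 cells were seeded, cultured 18 h at 37 °C, then loaded with calcium dye for 2 h. Compounds were pre-incubated 5 min at room temperature before 1 nM TRH (final) was added, and kinetic fluorescence was recorded for 3 min.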

Assay [9] has the same target. The assay can be described thus: qHTS assay to identify small molecule agonists of the thyrotropin-releasing hormone receptor (TRHR) signaling pathway (AID 1346891; calls by dose curve; also: series mostly up to about 58 µM). The gist of the method:
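Kinetic fluorescence (3 min, 1 s intervals) reported intracellular calcium after compound transfer onto TRHR-Hek293 cells pre-loaded with dye for 2 h at 37 °C.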

Assay [10] is described as follows: Human pregnane X receptor (PXR) small molecule agonists, qHTS cell viability counter screen (AID 1346977). Also: nearly all actives have a fitted effect of over 50% in size. Also: potency is read from the fitted curve at half-maximal effect. Summed up:
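HepG2 cells stably carrying the PXR-Luc reporter are cultured with 5% charcoal-stripped FBS and treated with compounds for 24hr. CellTiter-Fluor is added at 23hr and fluorescence is read after 1hr.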

A short description of assay [11]: Caspase-3/7 induction in HepG2 cells by small molecules, qHTS assay (AID 1346978). Also: nearly all actives have a fitted effect of over 15% in size. The gist of the method: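 Wild-type HepG2 cells, 2,000/well, settled 5 hr at 37 C and 5% CO2, then compound-treated for 17 hr; caspase-3/7 activity read by luminescent Caspase-Glo 3/7 after 30 min at room temperature.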
A short description of assay [12]: Caspase-3/7 induction in CHO-K1 cells by small molecules, qHTS cell viability counter screen (AID 1346979). Also: nearly all actives have a fitted effect of over 35% in size. Also: potency is read from the fitted curve at half-maximal effect. Summed up:
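Seeding: 1,500 CHO-K1 cells/well. Rest: 5hr, 37C. Treatment: compounds in DMSO, 16hr. Read: CellTiter-Fluor, 1hr, fluorescence.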

A short description of assay [13]: Caspase-3/7 induction in CHO-K1 cells by small molecules, qHTS assay (AID 1346980). Also: nearly all actives have a fitted effect of over 15% in size. Summed up:
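Wild-type CHO-K1 cells exposed to compounds for 17hr at 37 C, 5% CO2. Caspase-3/7 activity then measured by Caspase-Glo 3/7 luminescence after 30min at room temperature.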

The nature of assay [14]: Caspase-3/7 induction in HepG2 cells by small molecules, qHTS cell viability counter screen (AID 1346981). Also: series mostly up to about 92 µM; nearly all actives have a fitted effect of over 30% in size. The gist of the method:
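Wild-type HepG2 cells (2,000/well) were allowed to settle for 5 hr at 37 C, 5% CO2, then dosed with compounds in DMSO by pin transfer. After 16 hr at 37 C, CellTiter-Fluor was added and fluorescence read 1 hr later.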

The target in assay [15] is Nuclear receptor subfamily 1 group I member 2 (Rattus norvegicus) (UniProt Q9R1A7). The experiment in a line: Rat pregnane X receptor (rPXR) activation by small molecules, qHTS assay (AID 1346983). Also: nearly all actives have a fitted effect of over 20% in size. The note with it: rPXR luciferase reporter cells, One-Glo luminescence, 24 h; max activation: hits give high values. Summed up:
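Cell-based rPXR activation assay: rPXR cells, 2,000 per well, rested 5hr at 37 C, then exposed to compounds in DMSO for 24 hr at 37 C. Luciferase activity read by One-Glo luminescence after 30 min at room temperature.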

For assay [16], the target named is Acetylcholinesterase (Homo sapiens) (UniProt P22303). The assay can be described thus: Acetylcholinesterase (AChE) small molecule antagonists: colormetric cell-based qHTS assay (AID 1347395; calls by dose curve; also: nearly all actives have a fitted effect of over 30% in size). Summed up: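 Quantitative HTS in attached SH-SY5Y cells: 30 min compound exposure, then 90 min with acetylthiocholine and DTNB at 37 C; colour from thiocholine reports AChE activity.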

Assay [17] deals with Nuclear receptor subfamily 1 group I member 2 (Homo sapiens) (UniProt O75469). The assay can be described thus: Human pregnane X receptor (PXR) small molecule agonists, qHTS assay (AID 1346982). Also: nearly all actives have a fitted effect of over 35% in size. Also: potency is read from the fitted curve at half-maximal effect. The gist of the method:
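PXR-Luc HepG2 cells (CYP3A4 promoter-driven luciferase) were seeded in medium with 5% charcoal-stripped FBS, left 5 hr at 37 C, then exposed to compounds in DMSO for 24 hr. Luminescence was read after ONE-Glo addition.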

The target is the same in assay [18]. The assay can be described thus: CYP3A4 induction through human pregnane X receptor (PXR) by small molecules, qHTS assay (AID 1346984). Also: nearly all actives have a fitted effect of over 40% in size. Summed up:
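DPX-2 cells (HepG2 co-transfected with PXR and CYP3A4 promoter-luciferase) treated with compounds 24 h at 37C; luciferin-IPA CYP3A4 substrate 3uM final added for 3 h, then One-Glo; luminescence read. qHTS format.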

Assay [19] has the same target. The experiment in a line: Human pregnane X receptor (PXR) activation by small molecules, qHTS assay (AID 1346985). Also: nearly all actives have a fitted effect of over 40% in size. The gist of the method: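 DPX-2 cells (HepG2 co-transfected with a PXR response element and a CYP3A4-promoter luciferase construct) were seeded at 2,000 per well, rested 5 hr at 37C, then exposed to DMSO-dissolved compounds for 24 hr. Activation was read as luciferase luminescence.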

Assay [20] in a line: qHTS assay to identify small molecule agonists of the estrogen receptor alpha (ER-alpha) signaling pathway in the presence of an antagonist - cell viability counter screen (AID 1259386).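 Also: series mostly up to about 92 µM; cells exposed to compounds for 22 h at 37 °C before the viability read; nearly all actives have a fitted effect of over 30% in size.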 The gist of the method: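 VM7Luc4E2 cells (endogenous full-length ER-alpha, 4×ERE-luciferase) were held 5 days in phenol red-free medium with 10% charcoal-stripped FBS, plated, then given 10.0nM ICI-182,780 and compounds at 15 concentrations for 22hr at 37C; viability read by CellTiter-Fluor fluorescence.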

Structures are written as SMILES. A number with no mark means an inactive call. Inconclusive results are not listed. Activity calls are given as the source filed them. Unless noted, calls follow the shape of the dose curve; as a rule, active = well fitted curve in the direction sought with a large enough effect in the repeat runs; inconclusive = weak or mixed curves; inactive = no such curve, though single readings can be large; an effect the other way counts as inactive or inconclusive.

For nine compounds, Potency, outcome and max activation results are on record in PubChem BioAssay (Tox21).
% is scaled to controls: 0 for no effect and ±100 for the full control effect.

Chain of Thyrotropin-releasing hormone receptor (Homo sapiens) (P34981 whole entry, looked up): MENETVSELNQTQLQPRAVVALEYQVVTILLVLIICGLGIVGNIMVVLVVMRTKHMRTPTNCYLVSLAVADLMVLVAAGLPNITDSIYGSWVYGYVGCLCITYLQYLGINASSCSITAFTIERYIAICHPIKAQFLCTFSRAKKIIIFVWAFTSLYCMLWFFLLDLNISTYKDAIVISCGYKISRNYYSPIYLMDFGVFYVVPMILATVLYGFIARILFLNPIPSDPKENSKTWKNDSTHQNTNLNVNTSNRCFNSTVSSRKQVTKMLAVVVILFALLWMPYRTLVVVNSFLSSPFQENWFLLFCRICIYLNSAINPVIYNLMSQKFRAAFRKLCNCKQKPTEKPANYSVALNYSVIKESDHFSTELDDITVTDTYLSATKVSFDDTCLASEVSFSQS
Chain of Progesterone receptor (Homo sapiens) (P06401 whole entry, looked up): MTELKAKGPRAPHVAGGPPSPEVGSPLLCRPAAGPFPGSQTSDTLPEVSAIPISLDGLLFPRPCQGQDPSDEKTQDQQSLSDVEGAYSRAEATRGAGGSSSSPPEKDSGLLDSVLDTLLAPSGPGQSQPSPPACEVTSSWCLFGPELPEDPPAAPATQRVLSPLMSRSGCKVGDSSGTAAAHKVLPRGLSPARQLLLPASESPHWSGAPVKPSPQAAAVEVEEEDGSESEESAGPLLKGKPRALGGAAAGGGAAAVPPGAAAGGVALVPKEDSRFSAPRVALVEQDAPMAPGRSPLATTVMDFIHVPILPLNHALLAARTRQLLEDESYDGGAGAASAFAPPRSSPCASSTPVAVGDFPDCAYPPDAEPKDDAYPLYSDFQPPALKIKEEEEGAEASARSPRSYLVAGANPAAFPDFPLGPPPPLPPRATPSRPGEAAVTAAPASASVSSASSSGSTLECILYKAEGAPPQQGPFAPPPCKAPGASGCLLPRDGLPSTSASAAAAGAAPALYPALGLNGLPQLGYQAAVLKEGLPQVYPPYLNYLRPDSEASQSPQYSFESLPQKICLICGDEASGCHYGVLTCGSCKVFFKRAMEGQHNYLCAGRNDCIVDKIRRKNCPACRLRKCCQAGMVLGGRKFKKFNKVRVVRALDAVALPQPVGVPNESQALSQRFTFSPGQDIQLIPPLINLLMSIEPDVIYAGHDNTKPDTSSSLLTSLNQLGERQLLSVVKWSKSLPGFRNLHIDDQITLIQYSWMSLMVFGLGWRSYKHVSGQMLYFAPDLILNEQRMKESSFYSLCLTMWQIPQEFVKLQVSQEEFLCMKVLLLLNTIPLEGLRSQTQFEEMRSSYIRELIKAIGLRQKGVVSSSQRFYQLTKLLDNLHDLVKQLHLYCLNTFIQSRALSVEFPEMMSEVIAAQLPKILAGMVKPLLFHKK
Chain of Nuclear receptor subfamily 1 group I member 2 (Homo sapiens) (O75469 whole entry, looked up): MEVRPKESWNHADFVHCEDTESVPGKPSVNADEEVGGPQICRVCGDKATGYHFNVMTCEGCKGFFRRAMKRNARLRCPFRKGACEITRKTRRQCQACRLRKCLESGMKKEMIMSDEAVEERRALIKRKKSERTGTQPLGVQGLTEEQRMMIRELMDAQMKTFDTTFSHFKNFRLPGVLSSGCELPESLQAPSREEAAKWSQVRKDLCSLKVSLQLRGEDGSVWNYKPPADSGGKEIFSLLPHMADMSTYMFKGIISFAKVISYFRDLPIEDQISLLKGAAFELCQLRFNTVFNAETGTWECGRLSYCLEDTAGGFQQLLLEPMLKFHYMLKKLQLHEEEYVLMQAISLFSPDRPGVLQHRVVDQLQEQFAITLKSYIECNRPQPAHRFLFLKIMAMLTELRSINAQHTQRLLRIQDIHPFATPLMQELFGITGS
Chain of Acetylcholinesterase (Homo sapiens) (P22303 whole entry, looked up): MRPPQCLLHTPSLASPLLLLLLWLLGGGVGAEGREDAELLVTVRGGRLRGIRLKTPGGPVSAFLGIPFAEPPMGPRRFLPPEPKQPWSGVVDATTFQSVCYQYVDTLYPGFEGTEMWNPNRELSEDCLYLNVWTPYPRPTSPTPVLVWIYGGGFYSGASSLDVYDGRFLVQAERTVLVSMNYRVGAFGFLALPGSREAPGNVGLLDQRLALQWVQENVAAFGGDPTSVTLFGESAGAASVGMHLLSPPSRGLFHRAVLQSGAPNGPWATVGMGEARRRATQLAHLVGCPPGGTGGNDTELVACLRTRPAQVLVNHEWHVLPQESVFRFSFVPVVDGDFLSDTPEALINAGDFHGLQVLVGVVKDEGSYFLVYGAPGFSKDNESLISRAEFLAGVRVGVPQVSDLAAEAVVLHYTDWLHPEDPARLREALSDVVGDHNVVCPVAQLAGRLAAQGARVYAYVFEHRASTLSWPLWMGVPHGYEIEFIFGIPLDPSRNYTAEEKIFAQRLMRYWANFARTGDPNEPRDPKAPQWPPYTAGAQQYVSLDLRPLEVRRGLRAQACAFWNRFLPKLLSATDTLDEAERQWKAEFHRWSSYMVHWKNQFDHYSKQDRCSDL
Chain of Nuclear receptor subfamily 1 group I member 2 (Rattus norvegicus) (Q9R1A7 whole entry, looked up): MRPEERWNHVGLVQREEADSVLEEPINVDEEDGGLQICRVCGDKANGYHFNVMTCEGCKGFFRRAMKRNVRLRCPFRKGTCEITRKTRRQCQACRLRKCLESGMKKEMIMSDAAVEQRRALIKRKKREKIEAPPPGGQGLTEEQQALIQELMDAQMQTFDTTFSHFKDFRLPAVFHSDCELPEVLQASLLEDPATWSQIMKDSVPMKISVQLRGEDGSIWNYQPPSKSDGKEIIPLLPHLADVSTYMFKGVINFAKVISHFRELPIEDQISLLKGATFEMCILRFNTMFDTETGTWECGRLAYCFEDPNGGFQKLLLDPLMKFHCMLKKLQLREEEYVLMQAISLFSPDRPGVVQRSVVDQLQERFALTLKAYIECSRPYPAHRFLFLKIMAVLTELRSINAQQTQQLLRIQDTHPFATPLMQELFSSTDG

As to `CN1CCN(C(=O)O[C@H]2c3nccnc3C(=O)N2c2ccc(Cl)cn2)CC1`, the Potency result in assay [1], in [2], in assay [3], in assay [4], in assay [5] and in [10] was “inactive” throughout. The Potency result in assay [11], in assay [12], in assay [13], in assay [14] and in assay [16] was “inactive” throughout. In addition, the result in [6], in assay [7], in [8] and in [9] was inactive. Also, the max activation in assay [15] is 2%.
As to `NC(=O)c1cc([N+](=O)[O-])cc([N+](=O)[O-])c1`, the Potency entry in assay [1], in assay [2], in [3], in assay [4], in assay [5] and in assay [11] was “inactive” throughout. Also, the Potency entry in assay [12], in [13], in assay [14], in [17], in assay [18] and in assay [19] was “inactive” throughout. For the same compound, the result in assay [6], in assay [7] and in [8] was inactive. The max activation in [15] is -0.752%.
In the case of `COc1cc(OC)nc(NC(=O)NS(=O)(=O)c2ncccc2OCC(F)(F)F)n1`, the Potency entry in assay [1], in assay [2], in [3], in assay [4], in assay [5] and in [10] was “inactive” in each case. Besides, the Potency entry in assay [11], in assay [12], in [13], in assay [14] and in [16] was “inactive” in each case. Besides, the compound was classed as inactive in assay [6] and in [7].
With `COc1cc(OC)nc(Sc2cccc(Cl)c2C(=O)O)n1`, the Potency result in assay [20], in [3], in [4], in [5], in assay [10] and in assay [11] was “inactive” in each case. Further, the Potency result in assay [12], in assay [14], in assay [17] and in assay [16] was “inactive” throughout. The call in [6], in [7] and in [8] was inactive.
As for `O=C(Oc1ccc(Br)cc1)N1CCN2CCC1CC2`, the Potency result in assay [1], in assay [2], in [4], in assay [5], in assay [10] and in assay [11] was “inactive” each time. Moreover, the Potency entry in assay [12], in assay [13], in assay [14], in assay [17] and in assay [16] was “inactive” throughout. Further, the compound was called inactive in [6], in assay [7], in assay [8] and in assay [9].
On to `CCCCOC(=O)c1ccccc1N`, for which the Potency result in [2], in assay [3], in assay [4], in assay [5], in [10] and in assay [11] was “inactive” each time. Also, the Potency result in [12], in assay [13], in assay [14] and in assay [16] was “inactive” each time. Besides, the call in assay [6], in [7], in assay [8] and in [9] was inactive.
Regarding `CC1=C(C(=O)Nc2ccccc2)S(=O)(=O)CCO1`, the Potency entry in assay [5], in assay [11], in assay [13], in assay [17] and in [16] was “inactive” throughout. Further, the compound was classed as inactive in [6] and in assay [7]. Also, the Potency in assay [12] was 61.1 µM (active).
Turning to `c1cc[c]([Hg][c]2ccccc2)cc1`, the Potency result in [1], in [3], in [11], in [13], in assay [14] and in assay [16] was “inactive” in each case. The call in [7], in assay [8] and in assay [9] was inactive. Moreover, the Potency in [10] was 68.6 µM (active); in assay [12] it was 68.6 µM (active); in assay [17] it was 10.9 µM (active).
With `CSc1nc(N=[N+]=[N-])nc(NC(C)C)n1`, the Potency result in [1], in [3], in assay [4], in assay [5], in assay [10] and in assay [11] was “inactive” throughout. Further, the Potency result in assay [12], in assay [13], in [14] and in assay [16] was “inactive” each time. Also, the compound was called inactive in assay [7], in [8] and in assay [9]. In addition, the Potency in [17] is 61.1 µM (active).
